PubChem BioAssay (NCI)
Compounds without any hit were thinned out: in the full panel of roughly 79,000, 15% have a hit. Activity calls are given as the source filed them. No stated cut-off is given here; in the data, active means growth inhibition above about 70%; inactive means the rest.

Experiments:
[1] = NCI Yeast Anticancer Drug Screen. Data for the rad50 strain (AID 155);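 further: 0% = growth of vehicle-only cultures of the same strain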; settings: S. cerevisiae rad50 strain growth inhibition, stronger effect = higher value
In short: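 Yeast carrying a defined DNA repair defect were exposed to test compounds, and growth was compared with vehicle-treated controls to give percent inhibition.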

[2] = NCI Yeast Anticancer Drug Screen. Data for the mec2-1 strain (AID 157); settings: S. cerevisiae mec2-1 strain, stronger effect = higher value
In short: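 Strain: mec2-1 (DNA repair/cell cycle alteration). Compound exposure, then growth measured; inhibition expressed relative to vehicle.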

[3] = NCI Yeast Anticancer Drug Screen. Data for the sgs1 mgt1 strain (AID 161);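 further: 0% = growth of cultures given vehicle only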; settings: S. cerevisiae sgs1 mgt1 strain, stronger effect = higher value
In short: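 Inhibition of yeast growth, normalised to vehicle-treated controls, is reported for a strain bearing genetic alterations in DNA damage repair.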

[4] = NCI Yeast Anticancer Drug Screen. Data for the cln2 rad14 strain (AID 165);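 further: 0% = growth equal to vehicle treated cultures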; settings: S. cerevisiae cln2 rad14 strain, stronger effect = higher value
In short: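 Compounds are applied to the cln2 rad14 yeast strain, and growth is then compared with that of vehicle-treated cultures to give inhibition.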

[5] = NCI Yeast Anticancer Drug Screen. Data for the bub3 strain (AID 167); settings: S. cerevisiae bub3 mutant strain, stronger effect = higher value
In short: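 Compounds were applied to a genetically altered yeast strain carrying a cell-cycle control defect. Growth inhibition was scored against vehicle-treated controls.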

[6] = NCI Yeast Anticancer Drug Screen. Data for the mlh1 rad18 strain (AID 175); settings: S. cerevisiae mlh1 rad18 strain growth inhibition, stronger effect = higher value
In short: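 Read-out is yeast growth inhibition, calculated against vehicle-only controls. The compound was applied to a strain engineered with DNA damage repair alterations.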

[7] = at 5.0 µM (retest, dose inferred, filed as 0.5)
[8] = at 50.0 µM (retest, dose inferred, filed as 5.0)

Measured: growth inhibition

CC1CC(C)CC(C(O)(C(=O)O)C2CC(C)CC(C)C2)C1 (configuration not stated)
active: [1]; [8] 99% | [1]; at 50.0 µM 99.2% | [2]; [8] 99% | [2]; at 50.0 µM 97% | [3]; [8] 99% | [3]; at 50.0 µM 99.5% | [4]; [7] 82% | [4]; [8] 100% | [4]; at 50.0 µM 78.5% | [5]; at 50.0 µM 94% | [6]; [8] 99% | [6]; at 50.0 µM 99.5%
inactive: [1]; [7] 23% | [2]; [7] 18% | [3]; [7] 10% | [5]; [7] 29% | [5]; [8] -34% | [6]; [7] 18%

Nc1ccc(-c2cccc(-c3ccccc3)c2)cc1
active: [1]; [8] 94% | [1]; at 50.0 µM 98% | [2]; [8] 94% | [2]; at 50.0 µM 97.7% | [3]; [8] 97% | [3]; at 50.0 µM 96.2% | [4]; [8] 96% | [4]; at 50.0 µM 98.7% | [5]; [8] 97% | [5]; at 50.0 µM 98.3% | [6]; [8] 97% | [6]; at 50.0 µM 97.6%
inactive: [1]; [7] -8% | [2]; [7] -11% | [3]; [7] -11% | [4]; [7] -40% | [5]; [7] -15% | [6]; [7] -27%

Nc1cc(=O)[nH]c(=S)[nH]1.[Pd]
active: [4]; at 50.0 µM 71%
inactive: [1]; [7] 0% | [1]; [8] -4% | [1]; at 50.0 µM 20% | [2]; [7] 4% | [2]; [8] 5% | [2]; at 50.0 µM 18.6% | [3]; [7] 5% | [3]; [8] 6% | [3]; at 50.0 µM 13.3% | [4]; [7] 0% | [4]; [8] 36% | [5]; [7] 3% | [5]; [8] 13% | [5]; at 50.0 µM -4.45% | [6]; [7] 0% | [6]; [8] -4% | [6]; at 50.0 µM 35.6%

CCNc1cc(SC)nc(N)n1
inactive: [1]; [7] 1% | [1]; [8] -4% | [1]; at 50.0 µM 1.2% | [2]; [7] -1% | [2]; [8] 2% | [2]; at 50.0 µM 37.1% | [3]; [7] -1% | [3]; [8] -3% | [3]; at 50.0 µM -7.6% | [4]; [7] -8% | [4]; [8] 3% | [4]; at 50.0 µM -3.6% | [5]; [7] -2% | [5]; [8] -1% | [5]; at 50.0 µM -23.2% | [6]; [7] 1% | [6]; [8] -4% | [6]; at 50.0 µM -22.4%

CCN(C(C)=O)c1cnc(/C=N/NC(N)=S)c2ccccc12
inactive: [1]; [7] 13% | [1]; [8] 47% | [1]; at 50.0 µM 66.6% | [2]; [7] 11% | [2]; [8] 47% | [3]; [7] 18% | [3]; at 50.0 µM 28.9% | [4]; [7] -13% | [4]; [8] 57% | [4]; at 50.0 µM 61.3% | [5]; [7] 21% | [5]; at 50.0 µM 60.4% | [6]; [7] 11% | [6]; [8] 57% | [6]; at 50.0 µM 31.5%
active: [2]; at 50.0 µM 76.9% | [3]; [8] 71% | [5]; [8] 71%

Cc1cc(NC(=S)SCc2ccc(Cl)cc2)ccc1Br
active: [1]; [8] 98% | [1]; at 50.0 µM 91.3% | [2]; [8] 99% | [2]; at 50.0 µM 92.7% | [3]; [8] 99% | [3]; at 50.0 µM 91.3% | [4]; [8] 99% | [4]; at 50.0 µM 88.8% | [5]; [8] 100% | [5]; at 50.0 µM 91.2% | [6]; [8] 99% | [6]; at 50.0 µM 91.2%
inactive: [1]; [7] 35% | [2]; [7] 26% | [3]; [7] 47% | [4]; [7] 37% | [5]; [7] 55% | [6]; [7] 25%

O=C(Nc1ccc(Cl)c(Cl)c1Cl)Oc1c(Cl)c(Cl)c(Cl)c(Cl)c1Cl
active: [1]; [8] 97% | [1]; at 50.0 µM 99.5% | [2]; [8] 100% | [2]; at 50.0 µM 99.6% | [3]; [8] 99% | [3]; at 50.0 µM 99.6% | [4]; [8] 99% | [4]; at 50.0 µM 99.2% | [5]; [8] 99% | [5]; at 50.0 µM 98.5% | [6]; [8] 99% | [6]; at 50.0 µM 99.5%
inactive: [1]; [7] 25% | [2]; [7] 36% | [3]; [7] 43% | [4]; [7] 13% | [5]; [7] 10% | [6]; [7] 20%

CN(C)CCN(C)N=Nc1c(-c2cccs2)n[nH]c1C(F)(F)F
active: [1]; [7] 98% | [1]; [8] 99% | [1]; at 50.0 µM 99.1% | [2]; [7] 99% | [2]; [8] 100% | [2]; at 50.0 µM 99.7% | [3]; [7] 99% | [3]; [8] 100% | [3]; at 50.0 µM 99.6% | [4]; [7] 99% | [4]; [8] 98% | [4]; at 50.0 µM 99.3% | [5]; [7] 99% | [5]; [8] 99% | [5]; at 50.0 µM 99.5% | [6]; [7] 99% | [6]; [8] 100% | [6]; at 50.0 µM 99.5%

CCC(C)NCCNc1cc(OC)cc2cccnc12 (configuration not stated)
inactive: [1]; [7] 10% | [1]; [8] 13% | [1]; at 50.0 µM 42.9% | [2]; [7] 1% | [2]; [8] 0% | [2]; at 50.0 µM 27% | [3]; [7] 7% | [3]; [8] 10% | [3]; at 50.0 µM 21% | [4]; [7] 16% | [4]; [8] -5% | [4]; at 50.0 µM -26.6% | [5]; [7] -1% | [5]; [8] -1% | [5]; at 50.0 µM 35% | [6]; [7] 10% | [6]; [8] 33% | [6]; at 50.0 µM 51.1%
